Here are results for 18 molecules from PubChem BioAssay (NCATS).

A short description of experiment [1]: Quantitative High-Throughput drug screen in 47 multiple myeloma cell lines against the NCATS MIPE library collection: KMS34_JCRB cell viability assay (AID 1918985). Further: nearly all actives have a fitted effect of over 40% in size. In a few lines:
(§1)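 Plated at 500 cells per well, myeloma lines received MIPE 4.0 compounds by pin tool. Following 48 h culture at 37 °C, CellTiter-Glo luminescence gave viability relative to DMSO and media-only controls.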

The nature of experiment [2]: Quantitative High-Throughput drug screen in 47 multiple myeloma cell lines against the NCATS MIPE library collection: OCIMY7_PLB cell viability assay (AID 1918987). Further: nearly all actives have a fitted effect of over 65% in size. In short, it runs like this:
as §1

Experiment [3] is described as follows: Quantitative High-Throughput drug screen in 47 multiple myeloma cell lines against the NCATS MIPE library collection: OPM1_PLB cell viability assay (AID 1918989). Further: nearly all actives have a fitted effect of over 40% in size. In a few lines:
as §1

Experiment [4] is described as follows: Quantitative High-Throughput drug screen in 47 multiple myeloma cell lines against the NCATS MIPE library collection: U266_ATCC cell viability assay (AID 1919864). Further: nearly all actives have a fitted effect of over 35% in size.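 On viability (% of DMSO control): 0% = media-only wells without cells and 100% = DMSO-only wells.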 In short, it runs like this:
as §1

Experiment [5] can be described thus: Quantitative High-Throughput drug screen in 47 multiple myeloma cell lines against the NCATS MIPE library collection: XG6_PLB cell viability assay (AID 1919865). Further: nearly all actives have a fitted effect of over 40% in size. In short, it runs like this: as §1
Experiment [6] in a line: Quantitative High-Throughput drug screen in 47 multiple myeloma cell lines against the NCATS MIPE library collection: XG1_PLB cell viability assay (AID 1919866). Further: nearly all actives have a fitted effect of over 35% in size. In a few lines:
as §1

Experiment [7] in a line: Quantitative High-Throughput drug screen in 47 multiple myeloma cell lines against the NCATS MIPE library collection: VP6_DJ cell viability assay (AID 1919867). Further: nearly all actives have a fitted effect of over 40% in size. In short, it runs like this:
as §1

The nature of experiment [8]: Quantitative High-Throughput drug screen in 47 multiple myeloma cell lines against the NCATS MIPE library collection: UTMC2_PLB cell viability assay (AID 1919868). Further: nearly all actives have a fitted effect of over 55% in size.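 On viability (% of DMSO control): 100% = DMSO-only wells and 0% = media-only wells without cells.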 To be noted: CellTiter-Glo ATP luminescence, 48 h; viability (% of DMSO control): at 45.8 µM (top of the series) unless noted. In a few lines: as §1
For orientation: ATP-based viability assays read luminescence as a measure of living cells.

Experiment [9] can be described thus: Quantitative High-Throughput drug screen in 47 multiple myeloma cell lines against the NCATS MIPE library collection: OCIMY5_PLB cell viability assay (AID 1918988). Further: nearly all actives have a fitted effect of over 65% in size. In a few lines: as §1
Experiment [10] in a line: Quantitative High-Throughput drug screen in 47 multiple myeloma cell lines against the NCATS MIPE library collection: SKMM1_PLB cell viability assay (AID 1919863). Further: nearly all actives have a fitted effect of over 35% in size. To be noted: SKMM1 myeloma viability, CellTiter-Glo ATP, 48 h; viability: active compounds read low. In short, it runs like this:
as §1

Results filed as inconclusive are left out. Unmarked numbers belong to inactive results. The source made the active and inactive calls. The call rests on the fitted dose curve; in most records, active means well fitted cell-killing curve with a large enough effect; inconclusive means small, poorly fitted or top-dose-only effect, or effect the other way; inactive means no such curve, though single readings can be large or run the other way.
Potency means the concentration at half of the fitted maximal effect.

Consider `Nc1nccc(Oc2ccc(NC(=O)c3c[nH]cc(-c4ccc(F)cc4)c3=O)cc2F)c1Cl`, for which the Potency in [1] was 18.7 µM (active); in experiment [2], 18.7 µM (active); in experiment [3], 23.5 µM (active); in [4], 20.9 µM (active); in [5] it was 16.6 µM (active); in experiment [6], 18.7 µM (active). The Potency in experiment [7] is 16.6 µM (active); in experiment [8], 29.6 µM (active).

With `CC[C@H](CO)Nc1nc(NCc2ccccc2)c2ncn(C(C)C)c2n1`, the Potency in experiment [1] is 26.4 µM (active); in [2], 16.6 µM (active); in [9], 18.7 µM (active); in experiment [4], 23.5 µM (active); in experiment [5] it was 14.8 µM (active); in experiment [7], 18.7 µM (active).

With `CC=CC1=C(C(=O)O)N2C(=O)[C@H](NC(=O)[C@H](N)c3ccc(O)cc3)[C@@H]2SC1`, the Potency entry in [1], in experiment [5] and in experiment [6] was “inactive” in each case. For the same molecule, the Potency in experiment [2] is 26.4 µM (active); in experiment [7], 2.96 µM (active). Further, the viability (as a rule, a read-out of living cells in per cent, often relative to untreated cells) in experiment [10] was 117%.

In the case of `CC(C)Nc1cc(C(F)(F)F)cc2nc(NC(=O)c3cccnc3)nn12`, the Potency entry in experiment [1], in experiment [3] and in experiment [6] was “inactive” throughout. Moreover, the values for the Potency in experiment [9] and in [4] were 8.33 µM (active) and 7.43 µM (active), respectively.

As for `Nc1nc(Nc2ccc(S(N)(=O)=O)cc2)nn1C(=O)c1c(F)cccc1F`, the Potency in experiment [1] is 8.33 µM (active); in experiment [2] it was 3.32 µM (active); in experiment [10], 10.5 µM (active); in experiment [4], 7.43 µM (active); in experiment [6], 2.35 µM (active); in experiment [7], 5.26 µM (active).

Consider `CC(C)c1noc(N2CCC(COc3ccc(-c4ccc(S(C)(=O)=O)cc4)nc3)CC2)n1`, for which the Potency result in [1] and in experiment [4] was “inactive” each time. In addition, the Potency in experiment [9] was 8.33 µM (active); in experiment [5], 3.72 µM (active); in experiment [6], 2.64 µM (active); in experiment [7], 7.43 µM (active).

With `N#Cc1c(O)c2c(-c3ccc(-c4ccccc4O)cc3)csc2[nH]c1=O`, the Potency result in [1], in experiment [9], in experiment [4], in [5] and in experiment [6] was “inactive” each time.

Turning to `C[C@H]1C[C@@H]2[C@@H]([C@@H](O)C[C@@]3(C)[C@H]2CC[C@]3(O)C(=O)CO)[C@@]2(C)C=CC(=O)C=C12`, the Potency result in experiment [1], in [3], in [4], in [5] and in experiment [6] was “inactive” in each case. In experiment [10], the viability is 112%.

In the case of `CC(=O)Nc1sc2c(c1-c1nc3ccccc3s1)CNC2`, the Potency in experiment [1] was 6.62 µM (active); in experiment [9], 16.6 µM (active); in experiment [3], 18.7 µM (active); in experiment [10], 16.6 µM (active); in [4] it was 16.6 µM (active); in experiment [5] it was 9.35 µM (active). Moreover, the results for the Potency in experiment [6] and in [7] were 14.8 µM (active) and 11.8 µM (active), respectively.

As for `CNc1nccc(-c2cccnc2Oc2cc(C(=O)Nc3cccc(C(F)(F)F)c3)ccc2C)n1`, the Potency in experiment [1] is 14.8 µM (active); in experiment [2], 1.66 µM (active); in experiment [10], 18.7 µM (active); in experiment [4], 16.6 µM (active); in experiment [5], 2.35 µM (active); in [6] it was 2.35 µM (active). The Potency is 5.26 µM (active) in [7] and 14.8 µM (active) in experiment [8].

`CN1c2cc(O)c(N=NC(N)=O)cc2CC1S(=O)(=O)O` (configuration not stated): the Potency entry in experiment [1], in experiment [9], in experiment [3] and in experiment [7] was “inactive” each time. Further, the viability in experiment [10] was 97.7%.

For `COc1c(OCCCN2CCOCC2)ccc2c3n(c(=NC(=O)c4cnc(N)nc4)nc12)CCN3`, the Potency in [1] is 0.257 µM (active); in experiment [9] it was 0.102 µM (active); in [3] it was 0.812 µM (active); in [10], 0.162 µM (active); in [4], 0.645 µM (active); in experiment [6] it was 1.44 µM (active). The figures for the Potency in experiment [7] and in experiment [8] were 0.457 µM (active) and 0.115 µM (active), respectively.

Turning to `CN(c1ncccc1CNc1nc(Nc2ccc3c(c2)CC(=O)N3)ncc1C(F)(F)F)S(C)(=O)=O`, the Potency in [1] was 8.33 µM (active); in [9], 5.26 µM (active); in [3], 4.69 µM (active); in experiment [4], 9.35 µM (active); in experiment [5], 3.72 µM (active); in experiment [6], 3.32 µM (active). In addition, the Potency in experiment [7] is 2.64 µM (active).

`COC(=O)[C@]12CCC(C)(C)C[C@@H]1[C@@H]1C(=O)C=C3[C@@]4(C)C=C(C#N)C(=O)C(C)(C)[C@@H]4CC[C@@]3(C)[C@]1(C)CC2`: the Potency in [1] is 0.662 µM (active); in experiment [9], 0.209 µM (active); in [3] it was 0.209 µM (active); in experiment [10], 0.469 µM (active); in [4] it was 0.264 µM (active); in experiment [5] it was 0.372 µM (active). For the same molecule, the Potency in [6] is 0.166 µM (active); in experiment [7] it was 0.264 µM (active); in [8], 0.372 µM (active).

As to `Cc1cc(C(=O)N2CCN(c3cccc(Cl)c3)CC2)n(-c2ccccc2)n1`, the Potency in [1] was 1.05 µM (active); in experiment [2] it was 0.059 µM (active); in [10], 0.296 µM (active); in [4] it was 20.9 µM (active); in [7], 1.32 µM (active); in experiment [8] it was 0.833 µM (active).

As to `O=C(NCCS(=O)(=O)c1ccc(C(F)(F)F)cn1)c1ccc(Cl)cc1`, the Potency result in [1], in [3], in [4], in experiment [6] and in [8] was “inactive” each time. Further, the viability in [10] is 128%.

Take `CC1COC2(CCN(c3nc(=O)c4cc(C(F)(F)F)cc([N+](=O)[O-])c4s3)CC2)O1` (configuration not stated): the Potency entry in experiment [1], in experiment [3], in experiment [4], in [7] and in [8] was “inactive” throughout.

For `COc1cc(-c2nn(C3CCC(N4CCN(C(C)=O)CC4)CC3)c3ncnc(N)c23)ccc1NC(=O)c1cc2ccccc2n1C` (configuration not stated), the Potency was 6.62 µM (active) in experiment [1]; 1.87 µM (active) in [9]; 2.64 µM (active) in experiment [3]; 14.8 µM (active) in experiment [10]; 1.66 µM (active) in experiment [5]; 0.332 µM (active) in [6]. Besides, the Potency in experiment [7] was 6.62 µM (active).
